# Measurements published in PubChem BioAssay (EPA / NIEHS).
# Active and inactive are the calls of the source. How the source made its calls: active means hit-call score of the fitted dose curve at least 0.9, where 1 is the maximum; inactive means score below 0.9.
# Experiments:
# Settings in all cases: mRNA level, 48 h; actives raise or lower the signal
# [1] = read-out: Bcl-2 (BAD) gene, BAD (gene 572); assay: LTEA_HepaRG_BAD: Life Technologies and Expression Analysis (LTEA) Assay for Bcl-2 (BAD) gene using HepaRG (AID 2283469)
# Method in brief: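 HepaRG, 48 h exposure, 8-pt half-log curve from 100 uM in 0.5% DMSO, duplicates. Readout: TaqMan qRT-PCR for BAD mRNA, housekeeping-normalised (ACTB/GAPDH/POLR2A); gain or loss fitted against DMSO baseline.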
# [2] = read-out: Bcl-2 (BAX) gene, BAX (gene 581); assay: LTEA_HepaRG_BAX: Life Technologies and Expression Analysis (LTEA) Assay for Bcl-2 (BAX) gene using HepaRG (AID 2283470)
# Method in brief: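 qRT-PCR read-out of BAX mRNA, normalized to three housekeeping genes, after 48 h chemical exposure of human HepaRG cells in serum-free induction medium; eight-point half-log series, top 100 uM, 0.5% DMSO vehicle; bidirectional fit versus DMSO.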
# [3] = read-out: adenosine kinase (ADK) gene, ADK (gene 132); assay: LTEA_HepaRG_ADK: Life Technologies and Expression Analysis (LTEA) Assay for adenosine kinase (ADK) gene using HepaRG (AID 2283471)
# Method in brief: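 Differentiated HepaRG cells dosed 48 h in serum-free induction medium, 0.5% DMSO vehicle, eight half-log concentrations from 100 uM, in duplicate. ADK mRNA by TaqMan qRT-PCR normalised to ACTB, GAPDH, POLR2A; bidirectional fit versus DMSO.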
# [4] = read-out: Alpha-fetoprotein (AFP) gene, AFP (gene 174); assay: LTEA_HepaRG_AFP: Life Technologies and Expression Analysis (LTEA) Assay for Alpha-fetoprotein (AFP) gene using HepaRG (AID 2283472)
# Method in brief: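 qRT-PCR (Fluidigm TaqMan) readout of AFP transcript, normalized to three housekeeping genes, fitted bidirectionally against 0.5% DMSO baseline. HepaRG cells received chemicals for 48 h in serum-free induction medium, top concentration 100 uM, half-log steps.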
# BCL2L11 (gene 10018) = assay: LTEA_HepaRG_BCL2L11: Life Technologies and Expression Analysis (LTEA) Assay for Bcl-2 (BCL2L11) gene using HepaRG (AID 2283473)
# Method in brief: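 Read-out is BCL2L11 transcript level by qRT-PCR, normalized to three housekeeping genes and fitted bidirectionally against 0.5% DMSO vehicle. HepaRG cells received chemicals for 48 h in serum-free induction medium, 100 uM down in half-log dilutions.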
# [5] = read-out: Apolipoprotein A-V (APOA5) gene, APOA5 (gene 116519); assay: LTEA_HepaRG_APOA5: Life Technologies and Expression Analysis (LTEA) Assay for Apolipoprotein A-V (APOA5) gene using HepaRG (AID 2283474)
# Method in brief: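 Readout is APOA5 transcript level by qRT-PCR on Fluidigm dynamic arrays, normalized to three housekeeping genes. HepaRG cultures received chemicals for 48 h at up to 100 uM (half-log steps, 0.5% DMSO), with gain or loss scored relative to DMSO.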
# [6] = read-out: Apoptosis regulator Bcl-2 (Homo sapiens) (UniProt P10415); assay: LTEA_HepaRG_BCL2: Life Technologies and Expression Analysis (LTEA) Assay for Bcl-2 gene using HepaRG (AID 2283475)
# Method in brief: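 qRT-PCR read-out (Fluidigm TaqMan) of BCL2 transcript, normalised to three housekeeping genes, after 48 h chemical exposure of HepaRG cells; 8-point half-log series, top 100 uM, 0.5% DMSO vehicle. Gain or loss of signal fitted relative to DMSO baseline.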
# [7] = read-out: Bcl-2 (BID) gene, BID (gene 637); assay: LTEA_HepaRG_BID: Life Technologies and Expression Analysis (LTEA) Assay for Bcl-2 (BID) gene using HepaRG (AID 2283476)
# Method in brief: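 HepaRG, 48 h exposure, 8-pt half-log series, top 100 uM, 0.5% DMSO vehicle, duplicates. Readout: BID mRNA by TaqMan qRT-PCR; housekeeping-normalized; bidirectional curve fit vs DMSO baseline.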
# Caspase-3 (Homo sapiens) = Caspase-3 (Homo sapiens) (UniProt P42574); assay: LTEA_HepaRG_CASP3: Life Technologies and Expression Analysis (LTEA) Assay for cysteine-aspartic acid protease (CASP3) using HepaRG (AID 2283477)
# Sequence of Caspase-3 (Homo sapiens) (P42574 whole entry, looked up): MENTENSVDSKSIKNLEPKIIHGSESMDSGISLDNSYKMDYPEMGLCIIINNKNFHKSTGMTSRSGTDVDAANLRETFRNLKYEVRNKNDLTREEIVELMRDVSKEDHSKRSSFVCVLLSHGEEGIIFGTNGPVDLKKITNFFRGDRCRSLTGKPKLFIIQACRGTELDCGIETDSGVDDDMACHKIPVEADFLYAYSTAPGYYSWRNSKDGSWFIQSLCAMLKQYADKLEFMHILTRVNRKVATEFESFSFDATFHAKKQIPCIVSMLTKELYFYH
# Method in brief: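 Read-out is CASP3 mRNA level by TaqMan qRT-PCR in human HepaRG cells after 48 h chemical exposure. Eight half-log concentrations topping at 100 uM were tested in 0.5% DMSO; gain or loss was fitted relative to DMSO.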
# [8] = read-out: Cytochrome P450 (CYP24A1), CYP24A1 (gene 1591); assay: LTEA_HepaRG_CYP24A1: Life Technologies and Expression Analysis (LTEA) Assay for Cytochrome P450 (CYP24A1) using HepaRG (AID 2283478)
# Method in brief: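 HepaRG, 48 h chemical exposure, 8-pt half-log CRC from 100 uM, 0.5% DMSO vehicle, duplicates. Endpoint: CYP24A1 mRNA by Fluidigm TaqMan qRT-PCR, normalized ACTB/GAPDH/POLR2A; gain/loss fit vs DMSO.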
# [9] = read-out: Cytochrome P450 (CYP1A2), CYP1A2 (gene 1544); assay: LTEA_HepaRG_CYP1A2: Life Technologies and Expression Analysis (LTEA) Assay for Cytochrome P450 (CYP1A2) using HepaRG (AID 2283479)
# Method in brief: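 CYP1A2 transcript induction or loss, quantified by Fluidigm qRT-PCR against three housekeeping genes, was fitted bidirectionally against 0.5% DMSO controls. Human HepaRG cells received eight half-log concentrations from 100 uM over 48 h.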
# [10] = read-out: Cytochrome P450 (CYP2B6), CYP2B6 (gene 1555); assay: LTEA_HepaRG_CYP2B6: Life Technologies and Expression Analysis (LTEA) Assay for Cytochrome P450 (CYP2B6) using HepaRG (AID 2283481)
# Method in brief: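 HepaRG cells plated 48 h, switched to serum-free induction medium, then dosed 48 h (8 points, half-log from 100 uM, 0.5% DMSO). RNA isolated; CYP2B6 expression measured by qRT-PCR; gain or loss fitted relative to DMSO.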
# [11] = read-out: Cytochrome P450 2C19 (Homo sapiens) (UniProt P33261); assay: LTEA_HepaRG_CYP2C19: Life Technologies and Expression Analysis (LTEA) Assay for CYP2C19 using HepaRG (AID 2283482)
# Method in brief: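 Transcript levels of CYP2C19 were quantified by qRT-PCR after HepaRG cells were treated for 48 hours with test chemicals up to 100 uM (eight half-log concentrations, 0.5% DMSO vehicle). Gain or loss of signal was fitted relative to DMSO.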
# CYP2C8 (gene 1558) = assay: LTEA_HepaRG_CYP2C8: Life Technologies and Expression Analysis (LTEA) Assay for CYP2C8 using HepaRG (AID 2283483)
# Method in brief: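 HepaRG (human liver line), 48 h chemical exposure, 8-pt half-log series from 100 uM, 0.5% DMSO vehicle. Readout: CYP2C8 transcript by qRT-PCR, housekeeping-normalized. Bidirectional fit vs DMSO baseline.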
# CYP2C9 (gene 1559) = assay: LTEA_HepaRG_CYP2C9: Life Technologies and Expression Analysis (LTEA) Assay for CYP2C9 using HepaRG (AID 2283484)
# Method in brief: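 HepaRG, 48 h dosing, 8-pt half-log series, top 100 uM, 0.5% DMSO vehicle. Read-out: CYP2C9 transcript by TaqMan qRT-PCR, housekeeping-normalized (ACTB/GAPDH/POLR2A). Gain or loss fitted vs DMSO baseline.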
# CYP2E1 (gene 1571) = assay: LTEA_HepaRG_CYP2E1: Life Technologies and Expression Analysis (LTEA) Assay for CYP2E1 using HepaRG (AID 2283485)
# Method in brief: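 CYP2E1 transcript was measured by TaqMan qRT-PCR in human HepaRG cultures after 48 h chemical exposure (top 100 uM, half-log steps, 0.5% DMSO vehicle). Housekeeping-gene normalization; gain or loss fitted relative to DMSO baseline.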
# CYP4A11 (gene 1579) = assay: LTEA_HepaRG_CYP4A11: Life Technologies and Expression Analysis (LTEA) Assay for CYP4A11 using HepaRG (AID 2283486)
# Method in brief: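 HepaRG, 48 h chem exposure, 8 conc (100 uM top, half-log), 0.5% DMSO vehicle; qRT-PCR readout, housekeeping-gene normalized; bidirectional curve fit vs DMSO baseline.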
# [12] = read-out: Cytochrome P450 3A4 (Homo sapiens) (UniProt P08684); assay: LTEA_HepaRG_CYP3A4: Life Technologies and Expression Analysis (LTEA) Assay for CYP3A4 using HepaRG (AID 2283487)
# Method in brief: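 Differentiated HepaRG cells in serum-free induction medium exposed in duplicate for 48 h to 8 half-log concentrations up to 100 uM in 0.5% DMSO. CYP3A4 mRNA measured by qRT-PCR normalized to ACTB, GAPDH and POLR2A; bidirectional fit versus DMSO.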
# [13] = read-out: DNA damage-inducible transcript 3 (DDIT3), DDIT3 (gene 1649); assay: LTEA_HepaRG_DDIT3: Life Technologies and Expression Analysis (LTEA) Assay for DNA damage-inducible transcript 3 (DDIT3) using HepaRG (AID 2283488)
# Method in brief: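 qRT-PCR readout (Fluidigm TaqMan), housekeeping-normalized to ACTB, GAPDH, POLR2A. HepaRG cells, 48 h exposure, 8-point half-log series from 100 uM in 0.5% DMSO, duplicates. Gain or loss of signal fitted against DMSO baseline.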
# [14] = read-out: cysteine-aspartic acid protease (CASP8), CASP8 (gene 841); assay: LTEA_HepaRG_CASP8: Life Technologies and Expression Analysis (LTEA) Assay for cysteine-aspartic acid protease (CASP8) using HepaRG (AID 2283480)
# Method in brief: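 qRT-PCR readout of CASP8 mRNA, normalized to three housekeeping genes, after 48 h chemical exposure of HepaRG cells; 8-point half-log series, top 100 uM, 0.5% DMSO vehicle. Bidirectional curve fitting against DMSO baseline.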
# Sequence of Apoptosis regulator Bcl-2 (Homo sapiens) (P10415 whole entry, looked up): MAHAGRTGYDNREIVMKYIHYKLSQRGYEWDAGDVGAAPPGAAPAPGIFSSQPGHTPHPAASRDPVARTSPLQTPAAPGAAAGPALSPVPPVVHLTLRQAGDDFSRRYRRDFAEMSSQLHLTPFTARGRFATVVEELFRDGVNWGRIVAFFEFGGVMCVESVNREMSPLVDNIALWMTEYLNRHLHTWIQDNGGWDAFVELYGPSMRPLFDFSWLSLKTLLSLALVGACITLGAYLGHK
# Sequence of Cytochrome P450 2C19 (Homo sapiens) (P33261 whole entry, looked up): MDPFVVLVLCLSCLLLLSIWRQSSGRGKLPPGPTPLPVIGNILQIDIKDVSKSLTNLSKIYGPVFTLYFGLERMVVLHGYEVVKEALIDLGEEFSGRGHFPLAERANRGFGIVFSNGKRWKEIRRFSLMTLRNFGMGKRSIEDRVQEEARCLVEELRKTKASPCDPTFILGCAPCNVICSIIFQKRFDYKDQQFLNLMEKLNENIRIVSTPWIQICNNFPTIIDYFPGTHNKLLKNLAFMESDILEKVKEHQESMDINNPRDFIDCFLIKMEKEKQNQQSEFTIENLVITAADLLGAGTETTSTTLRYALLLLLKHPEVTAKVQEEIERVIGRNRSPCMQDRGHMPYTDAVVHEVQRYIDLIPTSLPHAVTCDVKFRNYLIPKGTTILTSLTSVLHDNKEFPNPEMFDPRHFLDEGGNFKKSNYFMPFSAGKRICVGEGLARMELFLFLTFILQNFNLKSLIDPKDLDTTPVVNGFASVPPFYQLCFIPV
# Sequence of Cytochrome P450 3A4 (Homo sapiens) (P08684 whole entry, looked up): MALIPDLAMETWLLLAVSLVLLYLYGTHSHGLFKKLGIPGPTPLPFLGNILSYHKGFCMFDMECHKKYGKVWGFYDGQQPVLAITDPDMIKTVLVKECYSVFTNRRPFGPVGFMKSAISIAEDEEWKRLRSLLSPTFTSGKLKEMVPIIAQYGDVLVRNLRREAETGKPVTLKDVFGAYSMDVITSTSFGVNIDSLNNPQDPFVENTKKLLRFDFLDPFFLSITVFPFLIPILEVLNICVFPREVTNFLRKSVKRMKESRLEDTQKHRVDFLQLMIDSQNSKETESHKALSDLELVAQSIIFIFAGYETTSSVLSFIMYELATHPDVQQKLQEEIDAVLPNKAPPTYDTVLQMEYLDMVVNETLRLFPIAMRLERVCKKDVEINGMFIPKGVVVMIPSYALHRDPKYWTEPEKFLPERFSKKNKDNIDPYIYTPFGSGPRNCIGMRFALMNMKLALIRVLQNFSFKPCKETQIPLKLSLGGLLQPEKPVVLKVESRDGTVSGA
smiles,measurement,setting,value
CC(C)N1C(=O)N(c2ccccc2)CSC1=NC(C)(C)C,outcome,[1],inactive
same,AC50,[2],77.4 µM (active)
same,outcome,[3],inactive
same,AC50,[4],64.4 µM (active)
same,outcome,BCL2L11 (gene 10018),inactive
same,AC50,[5],81.8 µM (active)
same,AC50,[6],78.7 µM (active)
same,outcome,[7],inactive
same,outcome,Caspase-3 (Homo sapiens),inactive
same,outcome,[8],inactive
same,AC50,[9],50 µM (active)
same,AC50,[10],89.3 µM (active)
same,AC50,[11],11.4 µM (active)
same,AC50,CYP2C8 (gene 1558),84.2 µM (active)
same,AC50,CYP2C9 (gene 1559),83.3 µM (active)
same,AC50,CYP2E1 (gene 1571),63.5 µM (active)
same,AC50,CYP4A11 (gene 1579),67.6 µM (active)
same,AC50,[12],12 µM (active)
same,AC50,[13],73.8 µM (active)
Clc1nc(Cl)nc(Nc2ccccc2Cl)n1,outcome,[1],inactive
same,outcome,[2],inactive
same,outcome,[3],inactive
same,outcome,[4],inactive
same,outcome,BCL2L11 (gene 10018),inactive
same,outcome,[5],inactive
same,outcome,[6],inactive
same,outcome,[7],inactive
same,outcome,Caspase-3 (Homo sapiens),inactive
same,outcome,[8],inactive
same,AC50,[9],20.1 µM (active)
same,AC50,[10],34.8 µM (active)
same,AC50,[11],10.3 µM (active)
same,outcome,CYP2C8 (gene 1558),inactive
same,outcome,CYP2C9 (gene 1559),inactive
same,AC50,CYP2E1 (gene 1571),16.7 µM (active)
same,outcome,CYP4A11 (gene 1579),inactive
same,AC50,[12],18.5 µM (active)
same,outcome,[13],inactive
N#Cc1c[nH]cc1-c1cccc2c1OC(F)(F)O2,outcome,[1],inactive
same,AC50,[2],23.3 µM (active)
same,outcome,[3],inactive
same,AC50,[4],73.3 µM (active)
same,AC50,BCL2L11 (gene 10018),20.9 µM (active)
same,outcome,[5],inactive
same,outcome,[7],inactive
same,outcome,Caspase-3 (Homo sapiens),inactive
same,outcome,[8],inactive
same,AC50,[9],21.3 µM (active)
same,AC50,[10],32 µM (active)
same,AC50,[11],93.5 µM (active)
same,outcome,CYP2C8 (gene 1558),inactive
same,AC50,CYP2C9 (gene 1559),50 µM (active)
same,AC50,CYP2E1 (gene 1571),76 µM (active)
same,AC50,CYP4A11 (gene 1579),85.2 µM (active)
same,AC50,[12],9.76 µM (active)
same,outcome,[13],inactive
CN=C=S,outcome,[1],inactive
same,outcome,[2],inactive
same,outcome,[3],inactive
same,outcome,[4],inactive
same,outcome,BCL2L11 (gene 10018),inactive
same,outcome,[5],inactive
same,outcome,[6],inactive
same,outcome,[7],inactive
same,outcome,Caspase-3 (Homo sapiens),inactive
same,outcome,[8],inactive
same,outcome,[9],inactive
same,outcome,[14],inactive
same,outcome,[10],inactive
same,outcome,[11],inactive
same,outcome,CYP2C8 (gene 1558),inactive
same,outcome,CYP2C9 (gene 1559),inactive
same,outcome,CYP2E1 (gene 1571),inactive
same,outcome,CYP4A11 (gene 1579),inactive
same,outcome,[12],inactive
same,outcome,[13],inactive
Cc1nc(N(C)C)nc(OC(=O)N(C)C)c1C,outcome,[1],inactive
same,outcome,[2],inactive
same,outcome,[3],inactive
same,outcome,[4],inactive
same,outcome,BCL2L11 (gene 10018),inactive
same,outcome,[5],inactive
same,outcome,[6],inactive
same,outcome,[7],inactive
same,outcome,Caspase-3 (Homo sapiens),inactive
same,AC50,[8],92.4 µM (active)
same,outcome,[9],inactive
same,outcome,[14],inactive
same,AC50,[10],8.42 µM (active)
same,AC50,[11],19.7 µM (active)
same,AC50,CYP2C8 (gene 1558),9.92 µM (active)
same,outcome,CYP2C9 (gene 1559),inactive
same,outcome,CYP2E1 (gene 1571),inactive
same,outcome,CYP4A11 (gene 1579),inactive
same,AC50,[12],40.7 µM (active)
same,outcome,[13],inactive
CC(C)Nc1nc(Cl)nc(NC(C)C)n1,outcome,[1],inactive
same,outcome,[2],inactive
same,outcome,[3],inactive
same,AC50,[4],24.8 µM (active)
same,outcome,BCL2L11 (gene 10018),inactive
same,outcome,[5],inactive
same,outcome,[6],inactive
same,outcome,[7],inactive
same,outcome,Caspase-3 (Homo sapiens),inactive
same,outcome,[8],inactive
same,outcome,[9],inactive
same,AC50,[10],2.93 µM (active)
same,AC50,[11],4.74 µM (active)
same,outcome,CYP2C8 (gene 1558),inactive
same,outcome,CYP2C9 (gene 1559),inactive
same,AC50,CYP2E1 (gene 1571),37.8 µM (active)
same,outcome,CYP4A11 (gene 1579),inactive
same,AC50,[12],7.35 µM (active)
same,outcome,[13],inactive
